Reference: PubChem BioAssay
Activity calls are given as the source filed them. Unless noted, no rule for the calls is given here.

Experiments:
[1] = system: Wnt5a (protein binding on small-molecule microarray); assay: small molecules binding Wnt5a protein – biophysical, small-molecule microarray, 635/667 nm fluorescence, primary screen (AID 1142); conditions: 635 nm fluorescence, higher = more signal;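 also: fluorescence read at 667 nm with signal to noise per printed feature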
[2] = ATP-based viability of Huh7 replicon cells – cell-based, CellTiter-Glo luminescence, basal, 48 h, cytotoxicity control for HCV replication inhibitor project, primary screen (AID 1143); conditions: higher = more signal, called active from +8 up or from −8 down;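 also: Huh7 hepatoma cells carrying a hepatitis C replication reporter with no stimulus; test concentration not given here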
[3] = Pseudomonas biofilm growth suppression – PAO1 strain, BacTiter-Glo luminescence, LB-PBS, primary screen (AID 1144); conditions: P. aeruginosa PAO1 biofilm, 12 h, higher = more signal
[4] = basal CRE-LacZ reporter activity in PC12 – cell-based, unstimulated, primary screen (AID 1145); conditions: no forskolin, luminescence, 4.5 h, higher = more signal, called active from +8 up or from −8 down
[5] = forskolin-driven CRE-LacZ activity in PC12 – cell-based, CRE-LacZ reporter, forskolin-stimulated, primary screen (AID 1146); conditions: luminescence, 4.5 h, higher = more signal, called active from +8 up or from −8 down;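 also: PC12 cells with 6xCRE LacZ reporter stimulated by forskolin 10 µM; beta-galactosidase reporter signal reflecting CREB driven transcription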
[6] = molecular target: Streptavidin (Streptomyces avidinii) (UniProt P22629); assay: compounds binding control protein streptavidin – biophysical, small-molecule microarray, 635/667 nm fluorescence, artefact control for SMM compound annotation, primary screen (AID 1147); conditions: higher = more signal;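 also: signal reflects streptavidin binding to arrayed compounds as a control protein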
[7] = probe aInhba binding on compound microarray – biochemical, small-molecule microarray, 635/667 nm fluorescence, primary screen (AID 1148); conditions: higher = more signal;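 also: score merges 667nm spot fluorescence with signal-to-noise for antibody binding to printed compounds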
Torsin-1A (Homo sapiens) [8] = molecular target: Torsin-1A (Homo sapiens) (UniProt O14656); assay: TOR1A wild-type binding on microarray – cell lysate, small-molecule microarray, lysate, 635/667 nm, primary screen (AID 1149); conditions: COS7 hTOR1A-WT lysate, 635 nm fluorescence, higher = more signal
Torsin-1A (Homo sapiens) [9] = molecular target: Torsin-1A (Homo sapiens) (UniProt O14656); assay: torsin A mutant lysate binding on microarrays – cell lysate, small-molecule microarray, COS7 lysate, 635/667 nm fluorescence, primary screen (AID 1150); conditions: COS7 hTOR1A mutant lysate, 635 nm fluorescence, higher = more signal;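 also: score pools 667 nm emission and signal to noise measuring lysate protein binding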
[10] = system: Sonic hedgehog protein (Shh); assay: Sonic hedgehog microarray binding compounds – biochemical, small-molecule microarray, 635/667 nm fluorescence, primary screen (AID 1151); conditions: 635 nm fluorescence, higher = more signal;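 also: Shh protein binding to compounds spotted on small-molecule microarray slides; score combines spot fluorescence intensity with signal-to-noise across triplicate slides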
[11] = optical density shifts of acrAB sulA E. coli – strain DRC41, OD650, 48 h, E. coli filamentation inducer project, primary screen (AID 1152); conditions: higher = more signal, called active from +8 up or from −8 down;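 also: E. coli MC1000 strain DRC41 lacking acrAB efflux pump and sulA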
[12] = probe aLefty1 binding on compound microarray – biochemical, small-molecule microarray, 635/667 nm fluorescence, primary screen (AID 1153); conditions: higher = more signal;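 also: score merges spot fluorescence with signal-to-noise ratio from the scanned slide images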
[13] = plasmodial surface anion channel blockers, osmotic lysis – cell-based, P. falciparum Indochina, OD700, 1 h, primary screen (AID 1154); conditions: P. falciparum Indochina infected RBC osmotic lysis, higher = more signal, called active from +8 up or from −8 down
[14] = plasmodial surface anion channel blockers, osmotic lysis – cell-based, P. falciparum Indochina, OD700, 2 h, primary screen (AID 1155);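 also: lysis reports solute entry through the parasite surface anion channel PSAC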; conditions: P. falciparum Indochina infected erythrocytes, higher = more signal, called active from +8 up or from −8 down
[15] = changes in parasitized red cell lysis, either direction – P. falciparum Indochina, OD700, 3 h, PSAC antagonist project, primary screen (AID 1156); conditions: P. falciparum-infected erythrocytes, osmotic lysis, higher = more signal, called active from +8 up or from −8 down
[16] = plasmodial surface anion channel blockers, osmotic lysis – cell-based, P. falciparum Indochina, OD700, 18 h, primary screen (AID 1157); conditions: P. falciparum Indochina infected erythrocytes, osmotic lysis OD700, 18 h; higher = more signal, called active from +8 up or from −8 down
[17] = S6 kinase pathway phospho-S6 level changes – cell-based, A549, cytoblot, luminescence, serum-stimulated, primary screen (AID 1158); conditions: 5 h, higher = more signal;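 also: serum-stimulated A549 lung adenocarcinoma cells; signal is phosphorylated S6 detected by cytoblot immunostaining with HRP secondary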
[18] = molecular target: NADPH oxidase 2 (Homo sapiens) (UniProt P04839); assay: compounds shifting NOX2 Amplex Red fluorescence – cell-based, HEK293-NOX2, PMA-stimulated, NOX inhibitor project, primary screen (AID 1159); conditions: 45 min, higher = more signal, called active from +8 up or from −8 down; also: test concentration not given here
[19] = molecular target: NADPH oxidase 4 (Homo sapiens) (UniProt Q9NPH5); assay: compounds shifting NOX4 Amplex Red fluorescence – cell-based, HEK293-NOX4, tetracycline-induced, NOX inhibitor project, primary screen (AID 1160); conditions: HEK293-NOX4, Amplex Red H2O2 fluorescence, 45 min; higher = more signal, called active from +8 up or from −8 down
[20] = molecular target: NADPH oxidase 5 (Homo sapiens) (UniProt Q96PH1); assay: compounds shifting NOX5 Amplex Red fluorescence – cell-based, HEK293-NOX5, NOX inhibitor project, primary screen (AID 1161); conditions: HEK293-NOX5, ionomycin, 45 min, higher = more signal
Chain of NADPH oxidase 5 (Homo sapiens) (Q96PH1 whole entry, looked up): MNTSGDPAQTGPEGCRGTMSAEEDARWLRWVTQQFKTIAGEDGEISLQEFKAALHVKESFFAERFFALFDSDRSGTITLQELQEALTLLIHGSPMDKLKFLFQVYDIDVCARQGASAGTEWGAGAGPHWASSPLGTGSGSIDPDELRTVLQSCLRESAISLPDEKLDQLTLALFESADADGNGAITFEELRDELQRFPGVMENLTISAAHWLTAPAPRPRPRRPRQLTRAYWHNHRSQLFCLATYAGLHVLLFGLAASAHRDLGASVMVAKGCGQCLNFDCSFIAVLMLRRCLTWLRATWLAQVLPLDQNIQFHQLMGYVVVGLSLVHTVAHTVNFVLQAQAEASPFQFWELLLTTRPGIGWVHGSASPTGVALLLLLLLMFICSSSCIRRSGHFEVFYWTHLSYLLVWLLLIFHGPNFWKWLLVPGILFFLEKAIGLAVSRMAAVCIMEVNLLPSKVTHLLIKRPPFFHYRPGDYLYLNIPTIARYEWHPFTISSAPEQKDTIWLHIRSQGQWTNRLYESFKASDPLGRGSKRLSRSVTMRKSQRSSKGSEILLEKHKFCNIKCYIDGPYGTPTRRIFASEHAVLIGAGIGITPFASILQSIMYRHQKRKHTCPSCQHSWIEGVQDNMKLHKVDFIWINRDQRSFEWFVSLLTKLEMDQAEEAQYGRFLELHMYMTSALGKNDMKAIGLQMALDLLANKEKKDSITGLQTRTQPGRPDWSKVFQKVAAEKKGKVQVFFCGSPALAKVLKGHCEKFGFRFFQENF

Chain of Streptavidin (Streptomyces avidinii) (P22629 whole entry, looked up): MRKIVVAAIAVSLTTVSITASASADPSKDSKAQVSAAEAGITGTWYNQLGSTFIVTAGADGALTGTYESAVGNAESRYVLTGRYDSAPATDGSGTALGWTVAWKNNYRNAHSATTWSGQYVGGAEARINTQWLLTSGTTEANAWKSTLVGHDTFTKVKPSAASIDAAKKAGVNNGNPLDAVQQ
Chain of NADPH oxidase 2 (Homo sapiens) (P04839 whole entry, looked up): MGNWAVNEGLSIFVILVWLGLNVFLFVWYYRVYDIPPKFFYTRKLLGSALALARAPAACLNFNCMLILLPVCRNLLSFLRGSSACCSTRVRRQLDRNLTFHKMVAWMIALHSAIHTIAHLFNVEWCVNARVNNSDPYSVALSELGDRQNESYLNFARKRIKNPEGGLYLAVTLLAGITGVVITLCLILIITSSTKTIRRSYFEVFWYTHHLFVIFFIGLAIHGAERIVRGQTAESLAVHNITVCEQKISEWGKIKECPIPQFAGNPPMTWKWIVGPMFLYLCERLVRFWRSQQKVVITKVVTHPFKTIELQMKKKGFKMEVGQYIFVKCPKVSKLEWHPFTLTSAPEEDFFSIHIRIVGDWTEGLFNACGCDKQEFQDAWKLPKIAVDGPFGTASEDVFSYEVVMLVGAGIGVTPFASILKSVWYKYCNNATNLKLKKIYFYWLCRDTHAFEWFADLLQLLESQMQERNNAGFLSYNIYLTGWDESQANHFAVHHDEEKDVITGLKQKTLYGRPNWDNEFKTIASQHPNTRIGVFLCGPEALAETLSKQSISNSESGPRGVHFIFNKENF
Chain of NADPH oxidase 4 (Homo sapiens) (Q9NPH5 whole entry, looked up): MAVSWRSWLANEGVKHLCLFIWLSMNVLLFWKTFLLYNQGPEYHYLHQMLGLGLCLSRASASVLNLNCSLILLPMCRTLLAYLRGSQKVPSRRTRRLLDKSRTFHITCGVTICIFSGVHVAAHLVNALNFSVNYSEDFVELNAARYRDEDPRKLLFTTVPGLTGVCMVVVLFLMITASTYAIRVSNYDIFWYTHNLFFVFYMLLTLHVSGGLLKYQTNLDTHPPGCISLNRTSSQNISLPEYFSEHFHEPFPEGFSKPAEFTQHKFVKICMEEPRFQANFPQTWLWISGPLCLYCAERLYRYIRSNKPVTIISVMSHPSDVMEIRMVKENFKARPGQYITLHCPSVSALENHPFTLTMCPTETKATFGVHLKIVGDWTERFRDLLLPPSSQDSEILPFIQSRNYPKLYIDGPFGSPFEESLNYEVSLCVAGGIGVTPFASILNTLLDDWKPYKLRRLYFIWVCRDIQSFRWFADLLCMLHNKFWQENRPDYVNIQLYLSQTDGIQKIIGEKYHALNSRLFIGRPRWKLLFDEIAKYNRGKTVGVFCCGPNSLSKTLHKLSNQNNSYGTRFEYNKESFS
Chain of Torsin-1A (Homo sapiens) (O14656 whole entry, looked up): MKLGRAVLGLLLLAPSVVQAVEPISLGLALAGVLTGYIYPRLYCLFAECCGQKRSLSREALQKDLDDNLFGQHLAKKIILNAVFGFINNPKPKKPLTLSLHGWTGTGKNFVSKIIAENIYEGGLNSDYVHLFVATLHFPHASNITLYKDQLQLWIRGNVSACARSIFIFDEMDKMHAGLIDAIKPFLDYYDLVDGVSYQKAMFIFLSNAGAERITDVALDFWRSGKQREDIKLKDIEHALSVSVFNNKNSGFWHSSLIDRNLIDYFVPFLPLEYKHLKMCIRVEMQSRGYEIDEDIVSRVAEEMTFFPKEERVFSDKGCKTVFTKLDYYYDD

Row | Compound | composite z-score [1] | z-score [2] | z-score [3] | z-score [4] | z-score [5] | composite z-score [6] | composite z-score [7] | composite z-score (Torsin-1A (Homo sapiens) [8]) | composite z-score (Torsin-1A (Homo sapiens) [9]) | composite z-score [10] | z-score [11] | composite z-score [12] | z-score [13] | z-score [14] | z-score [15] | z-score [16] | z-score [17] | z-score [18] | z-score [19] | z-score [20]
1 | C=CCC(OC(C)=O)[C@@H]1[C@@H](N(Cc2ccc(-c3ccccc3)cc2)C(=O)c2ccc(C)cc2)c2cc(OCCCO)ccc2N1C(=O)Cc1ccc(OC)cc1 (stereo not given in full) | -0.0283 | -0.536 (inactive) | 0.307 (inactive) | 0.904 (inactive) | 0.429 (inactive) | 1.36 | -0.101 | -0.691 | -0.0431 | 0.726 | 2.25 (inactive) | -0.0937 | 0.398 (inactive) | -1.46 (inactive) | -0.774 (inactive) | -1.43 (inactive) | 1.52 | -0.137 (inactive) | 1.01 (inactive) | 2.57
2 | C=CC[C@@]1(C(N)=O)N=C(c2ccc(OCCCO)cc2)O[C@@H]1c1ccccc1N=[N+]=[N-] | 0.373 | -0.656 (inactive) | -0.0376 (inactive) | 0.614 (inactive) | -1.89 (inactive) | 0.496 | 0.195 | 1.02 | 0.705 | 0.821 | 1.3 (inactive) | 0.355 | 32.8 (active) | 32.6 (active) | 4.04 (inactive) | 3.37 (inactive) | 0.305 | 0.039 (inactive) | -0.164 (inactive) | -1.76
3 | C=CCC(OC(C)=O)[C@@H]1[C@@H](N(Cc2ccc(-c3cccc(C(F)(F)F)c3)o2)C(=O)c2ccc(C)cc2)c2cc(OCCCO)ccc2N1C(=O)c1ccc2ccccc2n1 (stereo not given in full) | 0.0861 | 0.0775 (inactive) | -0.293 (inactive) | 0.395 (inactive) | -0.0797 (inactive) | 0.256 | -0.151 | -0.138 | 0.114 | 0.978 | 1.55 (inactive) | 0.235 | 1.97 (inactive) | 0.435 (inactive) | -0.225 (inactive) | 0.0644 (inactive) | -0.218 | -0.0312 (inactive) | 0.95 (inactive) | 2.06
4 | NC(=O)NCC#Cc1ccc2c(c1)[C@]1(C(=O)N2)[C@H](c2ccccc2OCCO)N2[C@H](c3ccccc3)[C@H](c3ccccc3)OC(=O)[C@H]2[C@@H]1C(=O)N1CCCCCCC1 | 0.723 | -1.57 (inactive) | 0.433 (inactive) | 0.802 (inactive) | 0.109 (inactive) | 2.48 | 1.88 | 2.04 | 1.28 | 1.05 | 1.01 (inactive) | 2.71 | 1.71 (inactive) | 0.786 (inactive) | 1.19 (inactive) | 0.443 (inactive) | -0.281 | 1.87 (inactive) | 0.893 (inactive) | 0.768
5 | O=[N+]([O-])c1ccc(C[n+]2ccc(CCCO)cc2)o1 | 0.98 | -1.22 (inactive) | 0.0757 (inactive) | 0.0026 (inactive) | 0.619 (inactive) | 1.15 | 0.189 | 0.153 | 0.263 | 1.06 | -0.934 (inactive) | -0.0162 | 1.21 (inactive) | 0.331 (inactive) | 0.616 (inactive) | 0.377 (inactive) | 0.437 | 0.00328 (inactive) | -3.09 (inactive) | -0.4
6 | O=C(NCC(O)CO)[C@]1(CCS(=O)(=O)c2ccccc2)N=C(c2ccc(OCCCO)cc2)O[C@@H]1c1ccccc1 (stereo not given in full) | 0.299 | -0.084 (inactive) | 0.295 (inactive) | 0.596 (inactive) | -0.0842 (inactive) | 1.03 | -0.0567 | 0.499 | 1.48 | -1.05 | -0.374 (inactive) | 0.0371 | 25.6 (active) | 6.78 (inactive) | 1.61 (inactive) | 0.987 (inactive) | -0.516 | 1.4 (inactive) | 0.762 (inactive) | -0.186
7 | COCCOC(=O)N1C(=O)[C@@]2(c3ccccc31)[C@H](c1ccc(O)cc1)N1[C@H](c3ccccc3)[C@H](c3ccccc3)OC(=O)[C@H]1[C@@H]2C(N)=O | -0.235 | -1.34 (inactive) | 0.0439 (inactive) | 0.208 (inactive) | 1.88 (inactive) | -0.516 | -0.128 | -1.04 | 0.619 | -0.218 | 0.0672 (inactive) | -0.379 | 2 (inactive) | 1.18 (inactive) | 1.34 (inactive) | 0.44 (inactive) | -0.0639 | -0.198 (inactive) | -0.747 (inactive) | -0.0275
8 | COC(=O)[C@@]1(Cc2ccc(OC)cc2)[C@H]2c3cc(C(=O)N(C)C)n(Cc4ccc(OC)c(OC)c4)c3C[C@H]2CN1C(=O)c1ccccc1 | 0.171 | -2.97 (inactive) | 0.437 (inactive) | 0.583 (inactive) | 0.292 (inactive) | 1.67 | 0.55 | 0.258 | 1.17 | -0.521 | -1.86 (inactive) | 1.14 | 2.55 (inactive) | 0.807 (inactive) | 0.804 (inactive) | 1.23 (inactive) | -0.574 | 0.178 (inactive) | 1.13 (inactive) | 2.18
9 | C=CCC(OC(C)=O)[C@@H]1[C@@H](N(Cc2cc3ccccc3o2)C(=O)c2ccc(C)cc2)c2cc(OCCCO)ccc2N1C(=O)c1ccc(-c2ccccc2)cc1 (stereo not given in full) | -0.221 | -2.92 (inactive) | -2.16 (inactive) | 2.76 (inactive) | -1.12 (inactive) | 0.0073 | 0.295 | 0.308 | -0.264 | 0.158 | 1.33 (inactive) | -0.519 | 1.8 (inactive) | 0.345 (inactive) | -1.06 (inactive) | 0.115 (inactive) | 4.08 | -1.59 (inactive) | 0.768 (inactive) | 2.25
